# Assay results as given in PubChem BioAssay AID1259421 (Broad Institute, 2018).
# Where “and” joins values, the source holds several entries; their conditions need not be identical. Equal entries are not always repeated. Out of some 6,400 compounds screened, about 610 (9.5%) were called active. Rule as the data show it: active = activity change below about -70%; inconclusive = no clear call, values can overlap the other calls; inactive = above that. The list comes from a sample in which actives are over-represented; it also holds similar structures and randomly drawn compounds. Where a structure was tested more than once in an assay, its records may differ in their call.
# Assay: Toxoplasma gondii ME49Luc growth in HeLa cells, luciferase, no IFN-y, primary screen (AID 1259421)
# Settings: T. gondii ME49Luc in HeLa, 72 h, stronger effect = lower value, concentration not given here
row,Compound,"activity change, negative = inhibition"
1,COc1ccc2oc(-c3ccccc3OC)cc(=O)c2c1,44.1% (inactive)
2,NC(=O)CCC1NC(=O)C(Cc2ccccc2)NC(=O)C(Cc2ccc(O)cc2)NC(=O)CCSSCC(C(=O)N2CCCC2C(=O)NC(CCCN=C(N)N)C(=O)NCC(N)=O)NC(=O)C(CC(N)=O)NC1=O (stereo not given),7.89% (inactive)
3,COc1cc(OC2CCN(C)CC2)ccc1Nc1ncc2c(n1)n(C1CCCC1)c(=O)n2C,-32% (inactive)
4,Nc1ncnc2c1ncn2C1OC(COP(=O)(O)O)C(O)C1O (stereo not given) (tested in a mixture with another compound),1.1% (inactive)
5,CC1=NN(c2ccc(C(=O)O)cc2)C(=O)/C1=C\c1ccc(-c2cc(C)c(C)cc2[N+](=O)[O-])o1,27.1% (inactive)
6,C[C@]12C[C@H](O)[C@H]3[C@@H](CCC4=CC(=O)CC[C@@]43C)[C@@H]1CC[C@@H]2C(=O)CO,1.69% (inactive)
7,CC(C)Cc1sc(N)nc1-c1ccc(P(=O)(O)O)o1,7.23% (inactive)
8,CN1C[C@H]2C[C@@H]1CN2c1cc2c(cc1F)c(=O)c(C(=O)O)cn2C1CC1,7.36% (inactive)
9,c1ncc(CCCC2CCNCC2)[nH]1,2.3% (inactive)
10,Cn1cc(C(F)(F)F)nc1-c1ccc(OCC(O)CNCCOc2ccc(O)c(C(N)=O)c2)cc1 (stereo not given),1.01% (inactive)
11,CS(=O)(=O)c1ccc(-c2cnc(N)c(C(=O)Nc3ccccc3)n2)cc1,-81.9% (active)
12,Cc1[nH]c(/C=C2\C(=O)Nc3ccc(S(=O)(=O)Cc4c(Cl)cccc4Cl)cc32)c(C)c1C(=O)N1CCC[C@@H]1CN1CCCC1,-78.2% (active) and -84% (active) and -67.3% (inactive)
13,CCNC(=O)C1OC(n2cnc3c(N)nc(NCCc4ccc(CCC(=O)O)cc4)nc32)C(O)C1O (stereo not given),1.12% (inactive)
14,CC(C)C1C(=O)N(S(C)(=O)=O)[C@@H]2CCN(C(=O)/C=C/CN3CCCCC3)[C@@H]12 (stereo not given in full),12% (inactive)
15,COc1ccc2[nH]c(S(=O)Cc3ncc(C)c(OC)c3C)nc2n1 (stereo not given),29.4% (inactive) and 28.4% (inactive)
16,CN1C2CC(OC(=O)[C@H](CO)c3ccccc3)C[C@H]1[C@H]1OC21 (stereo not given in full),1.54% (inactive)
17,O=C1CN2Cc3c(ccc(Cl)c3Cl)N=C2N1,-78.8% (active) and -0.538% (inactive)
18,COc1ccc2c(c1OC)C(=O)OC2[C@H]1c2c(cc3c(c2OC)OCO3)CCN1C (stereo not given in full),10.4% (inactive)
19,Cc1ccc2c(=O)c3cccc(CC(=O)O)c3oc2c1C,9.87% (inactive)
20,COc1ccc(-c2cc(=O)c3c(OC)c(OC)c(OC)c(OC)c3o2)cc1OC,14.2% (inactive)
21,C#CCN(C)CCCOc1ccc(Cl)cc1Cl,20.2% (inactive) and 29.2% (inactive)
22,CC(=O)O[C@@]12CO[C@@H]1C[C@H](O)[C@@]1(C)C(=O)[C@H](O)C3=C(C)[C@@H](OC(=O)[C@H](O)[C@@H](NC(=O)OC(C)(C)C)c4ccccc4)C[C@@](O)([C@@H](OC(=O)c4ccccc4)C12)C3(C)C (stereo not given in full),-80.2% (active)
23,Oc1cc2c(c(Cl)c1O)CCNC[C@@H]2c1ccccc1,-18.1% (inactive)
24,CC1(C)C2CC[C@]3(C)C(C(=O)C=C4[C@H]5C[C@@](C)(C(=O)O)CC[C@]5(C)CC[C@]43C)[C@@]2(C)CC[C@@H]1O (stereo not given in full),1.01% (inactive)

row,Compound,"activity change, negative = inhibition"
1,O=c1c(-c2ccc(O)cc2)coc2c(C3O[C@H](CO)[C@@H](O)[C@H](O)[C@H]3O)c(O)ccc12 (stereo not given in full),-5.75% (inactive)
2,C#C[C@]1(O)CC[C@H]2[C@@H]3CCc4cc(O)ccc4[C@H]3CC[C@@]21C,-81.1% (active)
3,CN[C@H](CNC(=O)N1CCC[C@@H]([C@@H](OCCNC(=O)OC)c2cccc(Cl)c2)C1)C[C@H]1CCCOC1,7.28% (inactive)
4,c1ccc(C(NCc2cccnc2)(c2ccccc2)c2ccccc2)cc1,3.97% (inactive) and 35.4% (inactive)
5,CC1(C)C(=O)N=C2c3ccccc3C(=O)C(=O)C21 (stereo not given),-89.1% (active)
6,CCCCC1C(=O)N(c2ccccc2)N(c2ccccc2)C1=O,10.6% (inactive) and 30.2% (inactive) and 17.8% (inactive)
7,CC(C)[C@H](C(=O)Nc1ccc(C(=O)NO)cc1)c1ccccc1,-78.5% (active)
8,CN1CCN(C2=Cc3ccccc3Oc3ccc(Cl)cc32)CC1,-2.4% (inactive) and 14.5% (inactive)
9,C=CC(=O)N1CCC[C@@H](n2nc(-c3ccc(Oc4ccccc4)cc3)c3c(N)ncnc32)C1,-76.1% (active)
10,N=C(N)c1ccc2cc(OC(=O)c3ccc(N=C(N)N)cc3)ccc2c1,4.69% (inactive)
11,O[C@@H]1[C@H](O)[C@@H](CCl)O[C@H]1n1cnc2c(NC3CC4CCC3C4)ncnc21 (stereo not given in full),20.5% (inactive)
12,C/C=C/C/C=C/CCC(=O)[C@H]1O[C@H]1C(N)=O,20.9% (inactive)
13,COC(=O)C[C@](O)(CCCC(C)(C)O)C(=O)O[C@@H]1C(OC)=C[C@]23CCCN2CCc2cc4c(cc2[C@H]13)OCO4,-83.4% (active) and -83.9% (active) and -85.7% (active)
14,FC(F)(F)c1ccc(/C=C/c2nc(COc3ccc(CCCCn4ccnn4)cc3)co2)cc1,-18% (inactive)
15,CCC[C@@H](NC(=O)N1C(=O)C(CC)(CC)[C@@H]1Oc1ccc(C(=O)N2CCN(C)CC2)cc1)c1ccc2c(c1)OCO2,4.37% (inactive)
16,NC(=S)N/N=C/c1ncccc1N,-83.2% (active)
17,OC[C@H]1O[C@@H](n2cnc3c(NC4CCCC4)ncnc32)[C@H](O)[C@@H]1O,13.5% (inactive)
18,O=C(O)[C@@H]1C[C@H]2C[C@@H](CCc3nn[nH]n3)CC[C@H]2CN1,15.6% (inactive)
19,CC1(C)CC(=O)c2c(C(F)(F)F)nn(-c3ccc(C(N)=O)c(NC4CCC(O)CC4)c3)c2C1 (stereo not given),-81.9% (active)
20,CN1CCN(S(=O)(=O)c2ccc(-c3cnc(N)c(C(=O)Nc4cccnc4)n3)cc2)CC1,-77.6% (active)
21,O=C(O)c1ccc2nc(-c3cc(Cl)cc(Cl)c3)oc2c1,84.3% (inactive)
22,CCOc1cc(C(=O)Nc2ccc(Cl)c(-c3nc4ccccc4[nH]3)c2)cc(OCC)c1OCC,-69.9% (inactive)
23,CC(C)N1c2ccccc2C(c2ccc(F)cc2)C1/C=C/C(O)CC(O)CC(=O)O (stereo not given),-15.2% (inactive)
24,NC(C(=O)O)[C@@H]1CC(Cl)=NO1 (stereo not given in full),-82% (active)

row,Compound,"activity change, negative = inhibition"
1,CC(=O)OC(C)(C)[C@@H]1Cc2cc3ccc(=O)oc3cc2O1,-5.08% (inactive)
2,O=c1[nH]c2cc([N+](=O)[O-])c([N+](=O)[O-])cc2[nH]c1=O,17.4% (inactive) and 5.82% (inactive) and 4.72% (inactive)
3,Oc1ccc(Nc2nc(-c3ccc(Cl)cc3)cs2)cc1,28.7% (inactive)
4,COC(=O)C[C@H]1C(C)(C)C(=O)[C@@H]2CC3C4=CC(=O)O[C@@H](c5ccoc5)[C@]4(C)CCC3[C@@]1(C)C2=O (stereo not given in full),6.27% (inactive)
5,Cc1[nH]c(/C=C2\C(=O)Nc3ccccc32)c(C)c1CCC(=O)O,7.07% (inactive)
6,CC(NCC(O)CP(=O)(O)CC1CCCCC1)c1ccc(Cl)c(Cl)c1 (stereo not given),-2.11% (inactive)
7,COc1cc(-c2ncn(/C=C\C(=O)OC(C)C)n2)cc(C(F)(F)F)c1,-86.8% (active)
8,COc1cc(NS(C)(=O)=O)ccc1Cc1c2ccccc2nc2ccccc12,-78.8% (active)
9,CCCCCCCCCc1ccc(OCCOCCOCCOCCOCCOCCOCCOCCOCCO)cc1,-73.3% (active)
10,CN1N=C(C(N)=O)CCC1=O,5.39% (inactive)
11,COc1ccc(-c2cc(=O)c3c(O)cc(O[C@@H]4O[C@@H](CO[C@@H]5O[C@H](C)[C@@H](O)[C@H](O)[C@H]5O)[C@H](O)[C@@H](O)[C@H]4O)cc3o2)cc1O,6.66% (inactive)
12,O=C(NCc1ccccc1)c1csc(Nc2ccncn2)n1,-56.6% (inactive)
13,COc1ccc(-c2oc3cc(OC)c(OC)c(OC)c3c(=O)c2OC)cc1,-3.53% (inactive)
14,Cc1ccc(S(N)(=O)=O)cc1,13.5% (inactive)
15,C[C@@H]1COC(Nc2ccc3ncnc(Nc4ccc(OCc5nccs5)c(Cl)c4)c3c2)=N1,-65.9% (inactive)
16,COc1c(C)c2c(c(O)c1C/C=C(\C)CCC(=O)O)C(=O)OC2,-74.4% (active) and -89.1% (active)
17,CSCC1CN(/N=C/c2ccc([N+](=O)[O-])o2)C(=O)O1 (stereo not given),3.31% (inactive)
18,CC1O[C@@H](Oc2c(-c3ccc(O)c(O)c3)oc3cc(O)cc(O)c3c2=O)[C@H](O)[C@H](O)[C@H]1O (stereo not given in full),5.62% (inactive)
19,Cc1cn([C@H]2O[C@@H](CO)[C@H](O)[C@@H]2F)c(=O)[nH]c1=O,14.2% (inactive)
20,CC1=CC2C(CC1=O)C(C)=CCC2C(C)C (stereo not given),4.22% (inactive)
21,N[C@@H]1CN(c2c(F)cc3c(=O)c(C(=O)O)cn([C@@H]4C[C@@H]4F)c3c2Cl)CC12CC2,-6.27% (inactive)
22,Cc1cc(C(C)(C)CC(C)(C)C)ccc1OCCOCC[N+](C)(C)Cc1ccccc1,-1.86% (inactive)
